High-throughput results deposited in PubChem by National Center for Advancing Translational Sciences (NCATS).
PINK1 expr mod – PINK1 expression modulation | hit rate 0.2% among 410,000 | Potency, µM (doses to about 76.6 µM), for inactives: top-dose activation (PINK1 increase), most hits filed as activators | PINK1 immunofluorescence, high-content cytometry, 24 h; active = well fitted activation curve with a large enough effect; inconclusive = small, poorly fitted or top-dose-only effect; cell line not stated here; also: % of control where 0% means no effect; nearly all actives have a fitted effect of over 65% in size
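A stable cell line was treated with compounds at 5 concentrations for 24 hours, with CCCP as control. PINK1 levels and mitochondrial localization were measured by immunofluorescence with mitochondrial, cell and nuclear markers after fixation, read by laser-scanning cytometry.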
KB-V1 cytotox – KB-V1 MDR subline cytotoxicity. KB-V1 MDR cells viability, CellTiter-Glo, 72 h. Potency, µM (top dose mostly 46.1 µM), hits mostly cytotoxic. hit rate 3.4% among 400,000; also: % is scaled to controls: 0 for no effect and ±100 for the full control effect; nearly all actives have a fitted effect of over 60% in size
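Following 72 h at 37 degrees C with compound, KB-V1 cell viability was read by CellTiter-Glo luminescence, medium being phenol-red-free DMEM plus 10% FBS; concentration-response parameters came from normalized, curve-fitted qHTS data.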
SW480 rereplic – induces DNA re-replication in SW480 colon adenocarcinoma cells; SW480 DNA re-replication, Hoechst DNA content imaging, 48 h; Potency, µM (doses to about 46.1 µM), for inactives: top-dose re-replication activation, usual class: activators; hit rate 1.8% among 340,000; also: % of control where 0% means no effect; nearly all actives have a fitted effect of over 55% in size
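SW480 cells exposed to compounds for 48 hr at 37 C, 5% CO2, then Hoechst-stained 40 min. Nuclear DNA content imaged by fluorescence scanning (405 nm excitation, 500-530 nm emission); re-replication scored as increased high-intensity nuclei.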
MCF10A rerep – DNA re-replication induction in MCF 10a cells; MCF 10A DNA re-replication, Hoechst nuclear intensity, 48 h; Potency, µM (series often up to 46.1 µM), for the others: at the top dose activity, positive = re-replication, most hits filed as activators; hit rate 2.9% among 350,000; also: % of control where 0% means no effect; nearly all actives have a fitted effect of over 50% in size
KB-3-1 cytotox – KB-3-1 parental cell cytotoxicity. hit rate 1.4% among 400,000. KB-3-1 viability, CellTiter-Glo ATP luminescence, 72 h. Potency, µM (series often up to 46.1 µM), actives largely listed as cytotoxic. AID 1347075; also: % is scaled to controls: 0 for no effect and ±100 for the full control effect; nearly all actives have a fitted effect of over 60% in size
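KB-3-1 parental drug-naive adenocarcinoma cells in DMEM/10% FBS, incubated 72 h at 37 C with pin-transferred compounds across a concentration series. Viability by CellTiter-Glo luminescence; concentration-response curves fitted after normalization.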
ALOX12 inh – blocks human arachidonate 12S-lipoxygenase | P18054 | purified 12hLO, xylenol orange hydroperoxide absorbance | Potency, µM (top dose mostly 108 µM), for inactives: at the highest dose activity change, negative = inhibition, hits mostly inhibitors | hit rate 1.1% among 580,000; also: % is scaled to controls: 0 for no effect and ±100 for the full control effect
Target sequence (P18054 whole entry, looked up): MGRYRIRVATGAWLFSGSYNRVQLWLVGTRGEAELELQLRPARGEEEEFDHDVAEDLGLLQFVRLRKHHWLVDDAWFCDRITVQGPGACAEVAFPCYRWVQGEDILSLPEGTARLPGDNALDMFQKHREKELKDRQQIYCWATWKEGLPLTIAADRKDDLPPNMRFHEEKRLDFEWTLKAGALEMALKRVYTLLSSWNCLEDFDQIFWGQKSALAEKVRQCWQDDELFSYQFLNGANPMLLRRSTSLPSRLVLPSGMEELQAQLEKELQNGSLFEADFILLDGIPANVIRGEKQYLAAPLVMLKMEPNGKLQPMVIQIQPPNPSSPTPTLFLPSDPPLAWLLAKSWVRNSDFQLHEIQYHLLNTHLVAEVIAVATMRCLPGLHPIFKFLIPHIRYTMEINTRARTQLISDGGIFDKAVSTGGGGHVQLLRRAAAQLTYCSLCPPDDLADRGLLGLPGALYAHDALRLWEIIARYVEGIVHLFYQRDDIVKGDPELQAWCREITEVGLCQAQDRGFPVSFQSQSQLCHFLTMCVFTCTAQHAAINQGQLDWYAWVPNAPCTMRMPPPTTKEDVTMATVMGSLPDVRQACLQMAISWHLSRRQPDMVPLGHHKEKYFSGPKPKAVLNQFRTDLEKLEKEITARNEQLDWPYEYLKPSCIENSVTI
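Purified human 12hLO at 150 nM in 25 mM Hepes, 0.01% Triton X-100, pH 7.0, preincubated 15 min at room temperature with compound. Reaction started with 40 uM arachidonic acid, 30 min at room temperature. Hydroperoxide measured by Fe-xylenol orange, 573/405 nm absorbance ratio.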
The depositor's hits bear a star; ! = not confirmed by another sample; [ ] = another dose, or the depositor's remark. Shown are actives, neighbours in structure and some others; about 5.8% of the full set was active somewhere. Unless noted, calls follow the shape of the dose curve; as a rule, active = well fitted curve in the direction sought with a large enough effect; inconclusive = small, poorly fitted or top-dose-only effect, or another doubt; inactive = no such curve, though single readings can be large; an effect the other way counts as inactive or inconclusive. Potency is read from the fitted curve at half-maximal effect.

`COC(=O)C1=C(C)N[C@]2(C)C[C@H]1c1ccccc1O2` gave ALOX12 inh -8.7%.
Screening CCC(NC(=O)OC(C)(C)C)C(=O)Oc1cc(C)cc2oc(=O)c3c(c12)CCC3 (configuration not stated) returned PINK1 expr mod -0.2%, KB-V1 cytotox 14.6µM*, SW480 rereplic 0.8%, MCF10A rerep 23.7%, KB-3-1 cytotox inactive and ALOX12 inh 0.0%.
For O=[N+]([O-])c1ccc(NCc2ccccc2)c2nonc12 the results were PINK1 expr mod 39.8µM*, KB-V1 cytotox inactive, SW480 rereplic 5.4%, MCF10A rerep 0.0%, KB-3-1 cytotox inactive and ALOX12 inh -6.0%.
CN1C[C@H](C(=O)N[C@]2(C)O[C@@]3(O)[C@@H]4CCCN4C(=O)[C@H](Cc4ccccc4)N3C2=O)CC2c3cccc4[nH]cc(c34)C[C@H]21 (some centres not stated) was read as PINK1 expr mod 1.9%, KB-V1 cytotox inactive, SW480 rereplic 0.355µM*!, MCF10A rerep inconclusive, KB-3-1 cytotox inactive and ALOX12 inh inconclusive.
`COc1cc2c(cc1O)[C@@H]1Cc3ccc(OC)c(O)c3CN1CC2` gave PINK1 expr mod 8.4%, KB-V1 cytotox 7.31µM*, SW480 rereplic inconclusive, MCF10A rerep inconclusive, KB-3-1 cytotox 5.8µM* and ALOX12 inh 3.0%.
Screening Cc1ccccc1-n1c(O)c(/C=C/C=Nc2ccccc2)c(=O)[nH]c1=O returned PINK1 expr mod 8.6%, KB-V1 cytotox inactive, SW480 rereplic -9.1%, MCF10A rerep -72.7%, KB-3-1 cytotox inactive and ALOX12 inh inconclusive.
Screening C=CCn1c(O)c(C(C)=Nc2ccc(C(=O)OCC)cc2)c(=O)[nH]c1=O returned PINK1 expr mod 2.2%, KB-V1 cytotox inactive, SW480 rereplic -6.0%[9.22 µM], MCF10A rerep 0.6%, KB-3-1 cytotox inactive and ALOX12 inh 5.62µM*.
CCCCn1c(O)c(C(=O)/C=C/c2c[nH]c3ccccc23)c(=O)[nH]c1=O was read as PINK1 expr mod -1.5%, KB-V1 cytotox inactive, SW480 rereplic inconclusive, MCF10A rerep 18.4µM*, KB-3-1 cytotox inactive and ALOX12 inh inconclusive.
For CC(=O)OC1CC2(O)[C@@H]3CCC4CC(OC5CC(O)C(OC6CC(O)C(OC7CC(O)C(O)C(C)O7)C(C)O6)C(C)O5)CCC4(C)[C@H]3CCC2(C)C1C1=CC(=O)OC1 (some centres not stated) the results were ALOX12 inh -65.6%.
`CC1=Nc2ccccc2/C1=C/c1c(O)n(C)c(=O)[nH]c1=O` gave PINK1 expr mod 3.6%, KB-V1 cytotox inactive, SW480 rereplic -1.6%, MCF10A rerep 1.7%, KB-3-1 cytotox inactive and ALOX12 inh inconclusive.
For CC(=O)O[C@H]1C[C@H](O[C@H]2[C@@H](O)C[C@H](O[C@H]3[C@@H](O)C[C@H](OC4CC[C@@]5(C)C(CC[C@@H]6[C@@H]5CC[C@]5(C)[C@@H](C7=CC(=O)OC7)[C@@H](O)C[C@]65O)C4)O[C@@H]3C)O[C@@H]2C)O[C@H](C)[C@H]1O[C@@H]1O[C@H](CO)[C@@H](O)[C@H](O)[C@H]1O (some centres not stated) the results were ALOX12 inh 10.7%.
Screening CCN(CC)C(=O)c1ccc2c(c1)C1C(Cl)C(Sc3ccccc3[N+](=O)[O-])CC1C(C(=O)O)N2 (configuration not stated) returned PINK1 expr mod 1.3%, KB-V1 cytotox inactive, SW480 rereplic -0.6%, MCF10A rerep 1.1% and KB-3-1 cytotox 2.59µM*.
Screening COc1ccc(C(=O)CC(c2ccc(OC)c(OC)c2)c2c(O)c3ccccc3oc2=O)cc1OC (configuration not stated) returned PINK1 expr mod 0.1%, KB-V1 cytotox inactive, KB-3-1 cytotox inactive and ALOX12 inh -6.4%.
`O=C(c1ccc(C(F)(F)F)cc1)C1CCCN(C2CCSCC2)C1` (configuration not stated) gave PINK1 expr mod 17.6%, KB-V1 cytotox inconclusive, SW480 rereplic 5.17µM*, MCF10A rerep -2.3%, KB-3-1 cytotox inactive and ALOX12 inh inconclusive.
`CCCCn1nnnc1C(c1cccc2ccccc12)N1CCC2(CC1)C(=O)NCN2c1ccccc1` (configuration not stated) gave PINK1 expr mod -0.6%, KB-V1 cytotox 20.6µM*, KB-3-1 cytotox inconclusive and ALOX12 inh -13.0%.
For C=CCNC(=O)c1c(N)n(Cc2ccccc2)c2nc3ccccc3nc12 the results were ALOX12 inh -36.0%.
`CC1CCN(CC(=O)Nc2ccc(C#N)c(Cl)c2)CC1` gave ALOX12 inh 0.7%.
For COC(=O)C1=C(c2ccc(F)cc2OCc2ccccc2)C[C@@H]2CC[C@H]1N2C(=O)NCc1ccc(C(F)(F)F)cc1 the results were PINK1 expr mod 3.3%, KB-V1 cytotox inactive, SW480 rereplic -4.5%, MCF10A rerep 14.6µM*, KB-3-1 cytotox inactive and ALOX12 inh 11.2%.
COc1ccc([C@@H]2CN(c3nccc(C)n3)[C@@H]3C4CCN(CC4)[C@@H]32)cc1 was read as ALOX12 inh 48.2%.
CN(C)CC(=O)Nc1ccc2n(c1=O)C[C@H]1C[C@@H]2CN(C(=O)c2cccnc2)C1 was read as ALOX12 inh 86.2%[176 µM].
`Cc1ccc(-n2c(-c3cccs3)nc3ccccc3c2=O)cc1` gave PINK1 expr mod 0.8%, KB-V1 cytotox 23.1µM*, SW480 rereplic -4.8%, MCF10A rerep 11.4%, KB-3-1 cytotox inactive and ALOX12 inh -19.0%.
Screening CC(=O)Nc1ccc(S(=O)(=O)NC[C@H]2C[C@@H]3CCN2C[C@@H]3c2cc(-c3ccccc3)nn2C)cc1 returned ALOX12 inh 6.5%.
For O=C(O)c1cccc2c1NC(c1cccc([N+](=O)[O-])c1)C1CC(Sc3ccccc3[N+](=O)[O-])C(Cl)C21 (configuration not stated) the results were PINK1 expr mod -2.8%, KB-V1 cytotox inactive, SW480 rereplic -12.1%, MCF10A rerep inconclusive, KB-3-1 cytotox inactive and ALOX12 inh 8.91µM*.
Screening C[n+]1c(-c2ccccc2)cc(-c2ccc(Cl)cc2)cc1-c1ccccc1 returned PINK1 expr mod -2.2%, KB-V1 cytotox inactive, SW480 rereplic inconclusive, MCF10A rerep -4.0%, KB-3-1 cytotox inconclusive and ALOX12 inh -1.7%.
For Oc1ccc2c3c1OC1c4[nH]c5ccccc5c4C[C@@]4(O)C(C2)N(CC2CC2)CC[C@]314 (some centres not stated) the results were PINK1 expr mod 2.2%, KB-V1 cytotox inactive, SW480 rereplic -17.4%, MCF10A rerep inconclusive, KB-3-1 cytotox inactive and ALOX12 inh -17.4%.
Screening O=[S+]1([O-])NC2(CCN(Cc3ccccn3)C2)CNc2ccccc21 (configuration not stated) returned ALOX12 inh 58.3%.
For O=C1NCN(c2ccccc2)C12CCN(C(c1cccc3ccccc13)c1nnnn1Cc1ccccc1)CC2 (configuration not stated) the results were PINK1 expr mod 2.0%, KB-V1 cytotox inactive, KB-3-1 cytotox inconclusive and ALOX12 inh -6.3%.
Screening C=CCn1c(O)c(C=NCCN2CCNCC2)c(=O)[nH]c1=O returned PINK1 expr mod -1.2%, KB-V1 cytotox inactive, SW480 rereplic -5.2%, MCF10A rerep 0.1%, KB-3-1 cytotox inactive and ALOX12 inh 8.8%.
